m-calpain inh = inhibitors of pig calpain II | purified calpain II, fluorogenic peptide substrate, 30 min | inhibition, % at 16 µM | 220,000 compounds, 0.37% hits | AID 1236;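 active = inhibition above about 50%, limit read from the data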
KCC2 mod = modulators of human KCC2 chloride dependent transport. B-score of Tl+ flux slope (higher = more flux/activation; lower = inhibition) at 10 µM. KCC2 cells, thallium flux FluoZin-2 fluorescence. AID 1456. Q9H2X9. 190,000 compounds, 2.2% hits;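 active = thallium flux slope and its plate-corrected score both differing from the plate sample mean at a set confidence after two filtering rounds, in either direction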;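 also: slope of fluorescence scaled to starting intensity during 10 to 20 s after thallium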
Target sequence (Q9H2X9 whole entry, looked up): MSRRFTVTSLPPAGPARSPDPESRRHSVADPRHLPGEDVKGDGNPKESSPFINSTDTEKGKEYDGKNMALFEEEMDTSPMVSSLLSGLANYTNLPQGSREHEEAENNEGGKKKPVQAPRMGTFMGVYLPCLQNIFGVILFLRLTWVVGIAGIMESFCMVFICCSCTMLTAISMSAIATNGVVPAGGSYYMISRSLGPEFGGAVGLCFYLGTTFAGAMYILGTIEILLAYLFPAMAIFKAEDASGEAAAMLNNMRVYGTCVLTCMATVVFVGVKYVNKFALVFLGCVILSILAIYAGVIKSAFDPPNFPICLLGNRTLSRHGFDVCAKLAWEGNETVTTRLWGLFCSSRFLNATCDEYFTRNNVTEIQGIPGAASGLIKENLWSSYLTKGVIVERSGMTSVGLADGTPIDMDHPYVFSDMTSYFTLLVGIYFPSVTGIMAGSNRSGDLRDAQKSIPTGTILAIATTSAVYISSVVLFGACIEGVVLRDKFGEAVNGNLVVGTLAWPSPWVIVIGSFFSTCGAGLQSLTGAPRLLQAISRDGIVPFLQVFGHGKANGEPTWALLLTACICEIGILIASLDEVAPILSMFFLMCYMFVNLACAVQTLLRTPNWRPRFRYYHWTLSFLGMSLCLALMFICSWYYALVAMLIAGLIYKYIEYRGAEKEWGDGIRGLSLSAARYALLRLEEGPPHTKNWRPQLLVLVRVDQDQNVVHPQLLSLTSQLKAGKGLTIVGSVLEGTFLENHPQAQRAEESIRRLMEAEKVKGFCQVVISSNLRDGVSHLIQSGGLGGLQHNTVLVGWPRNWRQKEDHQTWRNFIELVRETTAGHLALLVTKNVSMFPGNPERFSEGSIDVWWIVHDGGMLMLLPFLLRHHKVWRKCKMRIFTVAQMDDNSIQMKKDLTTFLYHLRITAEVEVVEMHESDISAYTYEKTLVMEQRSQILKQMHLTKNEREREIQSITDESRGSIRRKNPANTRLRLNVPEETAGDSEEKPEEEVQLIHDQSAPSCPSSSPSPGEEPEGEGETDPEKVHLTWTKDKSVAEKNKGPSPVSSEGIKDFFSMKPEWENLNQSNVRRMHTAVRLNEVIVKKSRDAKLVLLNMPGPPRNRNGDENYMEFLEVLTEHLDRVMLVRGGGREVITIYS
WT yeast gro inh = growth inhibition of WT yeast, mitochondrial fusion screen; mitochondrial fusion phenotypic screen, WT strain; 190,000 compounds, 2.1% hits; AID 1362; inhibition, % at 10 µM; in the data active = inhibition above about 58%; tested in S. cerevisiae
L major viab = inhibitors of Leishmania major promastigote growth | AID 1063 | 200,000 compounds, 9% hits | Leishmania major promastigotes, resazurin fluorescence viability | inhibition, % at 10 µM; in the data active = inhibition above about 50%;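 also: promastigotes grown with compound for 44 hours at 28 °C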
ROMK mod = human ROMK K+ channel modulation, primary screen; B-score at 10 µM; 130,000 compounds, 2% hits; Tet-inducible ROMK, thallium flux fluorescence; actives lie on both sides; AID 1918; P48048;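 active = signal ratio slope over the read window, or its plate-corrected B-score, at least 3 SD from the plate mean, either direction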;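 also: B-score of the F/F0 ratio slope over 7 to 12 s after thallium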
* = called active by the depositor; x = no result shown. Only some compounds are listed: those with a hit (about 12% of all), similar ones and a draw of the others.

SMILES	m-calpain inh	KCC2 mod	WT yeast gro inh	L major viab	ROMK mod
CCCn1nnnc1SCC(=O)NCc1ccc2c(c1)OCO2	4.6	-1.56	24.7	-6.3	-0.33
C=C(C)CN(CC)C(=O)CCc1nnc(CCc2c[nH]c3ccccc23)o1	31.4	-2.05	2.2	3.4	1.43
CCOc1ccc2c(c1)/C(=N/N1C(=O)c3ccccc3C1=O)C(=O)N2	-23.2	0.662	1.1	-12.6	x
Cc1ccccc1NC(=S)NC1CC2CCC(C1)N2Cc1ccco1 (stereo not given)	12.9	1.02	8.8	60.4*	x
Cc1ccc(OCCOCCN(C)C)c(Cl)c1	12.2	0.252	3.5	84.5*	x
O=C(NC1CCCCC1)N1CCN(CCc2ccccc2)CC1	-30.6	-0.356	2.4	60.2*	x
CN1CC(=O)Nc2ccc(F)cc2C1=O	-7.1	-0.101	59.7*	-5.6	0.805
CC(C)(C)NC(=O)CCN(/N=C/c1ccc([N+](=O)[O-])o1)C1=NS(=O)(=O)c2ccccc21	-6.7	0.375	-8.3	99.5*	0.918
C=CCn1c(SCC(=O)Nc2cccc(C(=O)OC)c2)nnc1C(C)NC(=O)c1cccs1 (stereo not given)	17.4	x	83.1*	-0.9	x
O=C(NN1C(=O)c2ccccc2NC1c1ccco1)c1ccc([N+](=O)[O-])cc1 (stereo not given)	61.7*	-0.343	2.7	-2.8	-0.532
Cc1cccc(C)c1NC(=S)NCc1ccccc1	-8.5	0.377	3.3	5.8	x
Cc1ncc([N+](=O)[O-])n1Cc1ccc(Cl)cc1	-24.4	-1.42	4.2	82.6*	-0.273
COc1ccc(Oc2ccc(/C=N/NC(=O)c3cccnc3)cc2[N+](=O)[O-])cc1	-6.7	-1.59	-18.2	-6.5	0.45
Cc1ccc(CN2CCN(Cc3cccc(-n4cccn4)c3)CC2CCO)cc1 (stereo not given)	9.9	-0.0335	7.5	79.8*	-0.839
CCn1c(NC(=S)Nc2ccccc2)nc2ccccc21	-10.3	13*	17.1	84.3*	x
CC1=C(C(=O)Nc2ccccc2)C(c2ccc(C)o2)n2c(s/c(=C\c3ccco3)c2=O)=N1 (stereo not given)	-51.7	x	-10.6	83.5*	-1.12
O=C(O)c1ccn2c(C(=O)c3ccccc3)c(-c3ccccc3)cc2c1	9.8	-3.22	x	x	x
Cc1ccc2nsnc2c1NC(=S)NC(=O)c1ccco1	0.9	9.29*	1.6	3.1	0.533
CCc1nc(Sc2nc(C)cc(C)n2)c2oc3ccccc3c2n1	-14.2	-0.925	-11.7	3.0	x
C[C@H]1CCC[C@@]2(O[C@@H](CCO)C[C@@H](O)[C@@H]2O)O1	13.3	1.42	x	x	x
COc1cc(C(=O)ON=C2C=C(C)C(=O)C(C)=C2)cc(OC)c1OC	0.2	-0.0502	1.9	89.1*	1.16
O=C(NC1(C(=O)NC2CCCCC2)CCCCC1)c1ccccn1	-43.4	0.00601	4.2	-2.8	-0.172
CCC(C)c1ccc(NC(=S)Nc2ccc(OC)c(OC)c2)cc1 (stereo not given)	12.6	0.0357	72.0*	0.9	x
COc1ccccc1-c1cc(C(=O)N/N=C\c2cnn(C)c2C)c2ccccc2n1	-9.8	-0.509	-5.8	28.7	-0.653
COc1cc(OC)c(C2=NOC(C(=O)N3CCN(C(=O)c4ccco4)CC3)C2)cc1Cl (stereo not given)	-21.4	-0.613	-21.3	-4.5	0.00304
SMILES	m-calpain inh	KCC2 mod	WT yeast gro inh	L major viab	ROMK mod
CCOC(=O)Cc1csc(NC(=O)CCCC(=O)O)n1	2.4	0.229	x	x	x
O=C(O)CNS(=O)(=O)c1ccc2c(c1)CCCC2	9.1	0.515	0.5	-5.1	0.808
C/C(=N\N1CCN(C2c3ccccc3-c3ccccc32)CC1)c1cccnc1	-25.4	-0.0106	5.7	9.9	x
CCOC(=O)CSc1nc(C(C)C)nc2sc(C)c(C)c12	54.5*	2.22	11.7	-1.8	-0.0424
CC1=CC(C)(C)N2C(=O)C3(N=C(N)NC(Nc4ccccc4)=N3)c3cc(C)cc1c32 (stereo not given)	-35.4	0.162	8.3	96.1*	-2.3
OCCC1CN(Cc2cnc(N3CCOCC3)s2)CCN1C1CCCC1 (stereo not given)	-20.1	-0.702	-0.5	-0.9	0.44
CCCSc1nsc(NC(=O)CCC)n1	12.8	0.682	5.2	22.2	-0.283
CC(NC(=O)CN(c1cccc(C(F)(F)F)c1)S(=O)(=O)c1ccc(Cl)c([N+](=O)[O-])c1)c1ccccc1 (stereo not given)	-18.6	1.48	7.4	50.0*	-0.562
O=C(Nc1cccc2ncccc12)C(c1ccccc1)c1ccccc1	-44.3	0.492	-2.5	18.9	0.367
Cc1cccc(NC(=O)c2ccc(S(=O)(=O)N3CCOCC3)cc2)n1	-13.6	0.00492	1.1	2.5	-0.244
O=c1c(Cl)c(Cl)cnn1Cc1nnc(-c2ccccc2Br)o1	-96.7	-1.42	41.3	99.5*	-0.196
O=C(COC(=O)C1(c2ccc(F)cc2)CCCC1)N1CCN(C(=O)c2ccco2)CC1	6.2	-0.0225	6.4	-5.2	x
Cc1cc(C)cc(N(CC(=O)NCC2CCCO2)C(=O)CCC(=O)Nc2cc(C)on2)c1 (stereo not given)	4.8	x	99.0*	-3.5	0.0703
COc1cc(OC)c(S(=O)(=O)NC(C)C)cc1S(=O)(=O)NC(C)C	1.4	-0.112	0.3	-5.2	0.401
O=C1NC2(CCc3ccccc3C2)C(=O)N1CCOc1cccc(Cl)c1 (stereo not given)	20.8	-0.631	22.6	-6.7	-0.763
CN1C(=O)S/C(=C\c2ccc(-n3cncn3)cc2)C1=O	-8.7	x	-2.5	7.0	0.186
COc1ccccc1-c1cc(C(=O)N/N=C/c2cccs2)c2ccccc2n1	-100.4	-0.397	24.2	50.9*	-0.494
CC(NC(=O)/C(=C/c1cccc([N+](=O)[O-])c1)NC(=O)c1ccco1)C(=O)O (stereo not given)	10.2	0.242	3.7	55.2*	-0.0888
COc1ccc(NC2=NC(=S)N(c3ccccc3C)C23CCCCC3)cc1	-7.6	88.7*	37.5	11.1	x
S=C(Nc1ccc(Cl)cc1)NC1CC2CCC(C1)N2Cc1ccccc1 (stereo not given)	10.4	-0.586	32.3	99.7*	-0.585
CCC1CCCCN1C(=O)c1cc(-c2ccc(Cl)c(Cl)c2)on1 (stereo not given)	45.0	0.725	74.0*	-5.2	0.0144
CCOC(=O)C1CCCN(C(=O)c2cc3cc(Br)ccc3oc2=O)C1 (stereo not given)	19.4	0.87	-14.8	-2.5	0.546
Cc1ccc(O)c(C2=NNC(O)(C(F)(F)F)C2)c1 (stereo not given)	-43.8	-1.15	15.2	-0.7	0.124
O=C(COC(=O)c1ccc(Cl)c(S(=O)(=O)N2CCc3ccccc3C2)c1)Nc1ncc(Cl)cc1Cl	3.9	-0.476	-2.1	81.5*	-0.372
Nc1ncnc(Nc2ccc(F)cc2)n1	-10.5	-0.822	-7.4	57.2*	x
SMILES	m-calpain inh	KCC2 mod	WT yeast gro inh	L major viab	ROMK mod
O=C(Nc1cccc(NC(=O)c2cccnc2Cl)c1)c1ccco1	0.5	-2.01	-6.2	12.0	x
N#C/C(=C(/O)c1ccco1)c1nc2ccccc2s1	27.6	-1.33	12.1	-8.0	x
CCN=C1S/C(=C\c2ccc(OC)c(OCC)c2)C(=O)N1CC	-40.3	1.46	11.1	69.6*	1.54
CC1(C)Cc2ccccc2-c2nnc(-c3ccccn3)n21	-21.3	-0.0382	11.7	-2.4	x
O=C(/C=C/c1ccc2c(c1)OCCO2)c1ccccc1	-15.7	-2.23	x	x	x
O=C1c2cccc3cccc(c23)C(=O)N1OS(=O)(=O)c1ccc(Cl)cc1	-211.1	0.949	-6.1	-5.1	0.503
COCC(=O)Nc1sc2c(c1C(=O)OC)CCC(C)C2 (stereo not given)	-21.1	x	20.2	7.5	x
CCNC(=S)N(Cc1cc2cc(C)cc(C)c2[nH]c1=O)C1CCCC1	0.4	-2.11	-7.2	98.9*	-0.406

Screening data from PubChem BioAssay.
